For 9 compounds, outcome and AC50 results are on record in PubChem BioAssay (EPA / NIEHS).

Assay [1] concerns the target Myc proto-oncogene protein (Homo sapiens) (UniProt P01106). The experiment in a line: ATG_Myc_CIS: Attagene CIS-FACTORIAL HepG2 Assay for human Myelocytomatosis (Myc) Proto-Oncogene Transcription Factor (AID 2282990). The note with it: HepG2, Attagene cis-reporter transcription factor activity; actives raise or lower the signal. A digest of the protocol: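 Read-out: fluorescent reporter mRNA fragments resolved by capillary electrophoresis after RT-PCR. Human HepG2 liver cells carried transfected cis-element reporter units and were dosed for 24 h. Gain or loss of signal fitted relative to DMSO baseline.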

Assay [2] in a line: ATG_NF_kB_CIS: Attagene CIS-FACTORIAL HepG2 Assay for human Nuclear Factor Kappa B (NF-kB) (AID 2282991). The note with it: HepG2 Attagene cis-factorial NF-kB reporter mRNA; actives raise or lower the signal. In short, it runs like this: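 Endogenous transcription factor activity in HepG2 was captured via cis-regulated reporter constructs; after 24 h dosing, reporter mRNA was reverse-transcribed, amplified, fluorescently labelled and sized by capillary electrophoresis, with activity fitted bidirectionally relative to DMSO.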

Assay [3] is described as follows: ATG_NRF2_ARE_CIS: Attagene CIS-FACTORIAL HepG2 Assay for human Nuclear Factor Erythroid 2 Related Factor 2 (NFR2) response to Antioxidant Response Elements (ARE) (AID 2282992).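 As to AC50: reporter mRNA level measured by RT-PCR and capillary electrophoresis fluorescence.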 The note with it: HepG2 Attagene ARE/NRF2 reporter, transcription factor activity; actives raise or lower the signal. A digest of the protocol: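 Fluorescence intensity of reporter-specific cDNA fragments, separated by capillary electrophoresis, reflects mRNA induction in transfected HepG2 cells at 24 h. Activity is fitted bidirectionally, DMSO serving as baseline.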

Assay [4] in a line: ATG_Oct_MLP_CIS: Attagene CIS-FACTORIAL HepG2 Assay for human Octamer-Binding Transcription Factor (Oct) (AID 2282993). The note with it: HepG2 Attagene cis-factorial Oct reporter, mRNA; actives raise or lower the signal. In short, it runs like this: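 Read-out: reporter mRNA via RT-PCR plus capillary electrophoresis of 6-FAM-labelled fragments. Transiently transfected HepG2, 24 h exposure, endogenous TF activity on cis elements. Gain or loss of signal fitted relative to DMSO.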

For assay [5], the target named is Cellular tumor antigen p53 (Homo sapiens) (UniProt P04637). As to the kind of experiment: ATG_p53_CIS: Attagene CIS-FACTORIAL HepG2 Assay for human p53 Transcription Factor (AID 2282994). The note with it: HepG2 p53 cis-element reporter, Attagene mRNA; actives raise or lower the signal. A digest of the protocol: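 Transiently transfected HepG2 (multiple cis reporter transcription units); exposure 24 h; reporter RNA via RT-PCR, 6-FAM extension, 2 h HpaI digest at 37 C, CE detection; DMSO baseline.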

Assay [6] is described as follows: BSK_3C_TissueFactor: BioMAP Diversity Plus: 3C Assay for Tissue Factor Biomarker Activity (AID 2282997). The note with it: BioMAP 3C HUVEC, tissue factor biomarker readout; actives raise or lower the signal. In short, it runs like this: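 Cells used were primary human umbilical vein endothelial cells. They were dosed with chemical, and after 24 h Tissue Factor was quantified by ELISA. Curves were fitted bidirectionally with DMSO as baseline.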

The nature of assay [7]: BSK_3C_uPAR: BioMAP Diversity Plus: 3C Assay for Urokinase-type plasminogen activator receptor (uPAR) Biomarker Activity (AID 2282998). The note with it: BioMAP 3C HUVEC, uPAR biomarker ELISA; actives raise or lower the signal. A digest of the protocol:
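HUVEC primary cells; 24 h post-dose; uPAR by ELISA; gain or loss of signal fitted bidirectionally vs DMSO baseline.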

The nature of assay [8]: BSK_4H_Eotaxin3: BioMAP Diversity Plus: 4H Assay for Eotaxin 3 Biomarker Activity (AID 2283000).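 As to outcome: CCL26 protein level quantified by ELISA in parallel with SRB cytotoxicity check.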 Particulars: primary human endothelial cells (HUVEC); actives raise or lower the signal. In short, it runs like this: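 Endothelial primary cells (human umbilical vein) exposed to compound for 24 h. ELISA detection of Eotaxin-3.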
In assay [9] the target is human Peroxisome Proliferator-activated Receptor delta (PPARd), PPARD (gene 5467) (UniProt Q03181). As to the kind of experiment: ATG_PPARd_TRANS: Attagene TRANS-FACTORIAL HepG2 Assay for human Peroxisome Proliferator-activated Receptor delta (PPARd) (AID 2283002; active = hit-call score of the fitted dose curve at least 0.9, where 1 is the maximum). A digest of the protocol: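 Read-out: reporter mRNA induction, quantified by fluorescent RT-PCR products resolved by capillary electrophoresis. Human HepG2 liver cells carried transiently transfected Gal4-UAS reporter constructs with chimeric NR-Gal4 fusions. Cells were dosed for 24 h; DMSO served as baseline.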

The nature of assay [10]: BSK_3C_Proliferation: Cell Proliferation Assessment in the BioMAP Diversity Plus: 3C Assay (AID 2283006).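 As to AC50: potency may reflect either rise or fall in cell number versus DMSO.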 The note with it: primary human endothelial cells (HUVEC). A digest of the protocol:
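Cells (human umbilical vein endothelial, sub-confluent) receive test chemical; after 48 h they are fixed in 10% trichloroacetic acid, stained with 0.1% SRB and read at 560 nm. Activity is referenced to DMSO, fitting increases and decreases.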

The target of assay [11] is Peroxisome proliferator-activated receptor gamma (Homo sapiens) (UniProt P37231). The experiment in a line: ATG_PPARg_TRANS: Attagene TRANS-FACTORIAL HepG2 Assay for human Peroxisome Proliferator-activated Receptor-gamma (PPARg) (AID 2283007; active = hit-call score of the fitted dose curve at least 0.9, where 1 is the maximum). In short, it runs like this: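 A TRANS-format multiplexed reporter assay measures activity of an exogenous chimeric NR-Gal4 protein in HepG2 cells. After 24 h of chemical exposure, reporter transcripts are amplified, fluorescently labelled and sized by capillary electrophoresis, with gain of signal scored against DMSO.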

Assay [12] concerns the target Nuclear receptor subfamily 1 group I member 2 (Homo sapiens) (UniProt O75469). As to the kind of experiment: ATG_PXR_TRANS: Attagene TRANS-FACTORIAL HepG2 Assay for human Pregnane X Receptor (PXR) (AID 2283008; active = hit-call score of the fitted dose curve at least 0.9, where 1 is the maximum). A digest of the protocol:
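Transient HepG2 transfectants carrying multiplexed reporter transcription units; PXR activity read through a Gal4 chimera. 24 h exposure. RT-PCR/CE fluorescence; upward curve fit referenced to DMSO.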

The target of assay [13] is human RAR-related Orphan Receptor beta (RORb), RORB (gene 6096) (UniProt Q92753). The experiment in a line: ATG_RORb_TRANS: Attagene TRANS-FACTORIAL HepG2 Assay for human RAR-related Orphan Receptor beta (RORb) (AID 2283010; active = hit-call score of the fitted dose curve at least 0.9, where 1 is the maximum). A digest of the protocol: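 Transfect HepG2 with multiple GAL4-UAS reporter transcription units; dose chemicals for 24 h; isolate RNA, reverse-transcribe and PCR-amplify reporter sequences; label, digest and resolve fragments by capillary electrophoresis; fit increases relative to DMSO.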

Assay [14] has as its target human RAR-related Orphan Receptor gamma (RORg), RORC (gene 6097) (UniProt P51449). As to the kind of experiment: ATG_RORg_TRANS: Attagene TRANS-FACTORIAL HepG2 Assay for human RAR-related Orphan Receptor gamma (RORg) (AID 2283011; active = hit-call score of the fitted dose curve at least 0.9, where 1 is the maximum). In short, it runs like this: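 Activity is scored as increase in GAL4-UAS reporter mRNA over DMSO, detected by fluorescent RT-PCR and capillary electrophoresis in HepG2 cells transiently expressing a RORg-Gal4 chimera, 24 h after dosing.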

A short description of assay [15]: BSK_3C_VCAM1: BioMAP Diversity Plus: 3C Assay for Vascular cell adhesion molecule 1 (VCAM1) Biomarker Activity (AID 2282999). Particulars: BioMAP 3C HUVEC, VCAM1 ELISA, cytokine-stimulated; actives raise or lower the signal. In short, it runs like this:
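HUVEC primary cells, 24 h compound exposure; VCAM-1 by ELISA; gain/loss of signal fitted bidirectionally vs DMSO baseline.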
For orientation: In an ELISA, binding on a coated surface is turned into a signal by an enzyme label.

Assay [16] deals with Retinoic acid receptor alpha (Homo sapiens) (UniProt P10276). The experiment in a line: ATG_RARa_TRANS: Attagene TRANS-FACTORIAL HepG2 Assay for human Retinoic Acid Receptor alpha (RARa) (AID 2283005; active = hit-call score of the fitted dose curve at least 0.9, where 1 is the maximum;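 as to AC50: potency for increased reporter signal meaning RARa activation over DMSO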). A digest of the protocol:
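HepG2 transiently transfected with multiplex GAL4-UAS reporter units including a human RARa–GAL4 chimera; 24 h compound exposure. Reporter mRNA quantified by RT-PCR, 6-FAM labeling and capillary electrophoresis; gain of signal versus DMSO.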

Assay [17] concerns the target human Retinoic Acid Receptor beta (RARb), RARB (gene 5915) (UniProt P10826). As to the kind of experiment: ATG_RARb_TRANS: Attagene TRANS-FACTORIAL HepG2 Assay for human Retinoic Acid Receptor beta (AID 2283004; active = hit-call score of the fitted dose curve at least 0.9, where 1 is the maximum). In short, it runs like this:
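HepG2, transient MRTU transfection, NR–Gal4 chimera, 24 h treatment; RT-PCR plus CE fluorescence detection of reporter mRNA; gain of signal vs DMSO.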

Assay [18] has as its target human Retinoic Acid Receptor gamma (RARg), RARG (gene 5916) (UniProt P13631). The experiment in a line: ATG_RARg_TRANS: Attagene TRANS-FACTORIAL HepG2 Assay for human Retinoic Acid Receptor gamma (RARg) (AID 2283009; active = hit-call score of the fitted dose curve at least 0.9, where 1 is the maximum). A digest of the protocol: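 TRANS format measured activity of exogenous NR-GAL4 fusion (RARg) in transfected HepG2 liver cells after 24 h dosing. Induced reporter RNA was detected by RT-PCR/capillary electrophoresis fluorescence, analysed in the positive direction against DMSO.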

Read-out in assay [19]: Intercellular Adhesion Molecule 1 (ICAM1), ICAM1 (gene 3383)
The experiment in a line: BSK_3C_ICAM1: BioMAP Diversity Plus: 3C Assay for Intercellular Adhesion Molecule 1 (ICAM1) Biomarker Activity (AID 2283003). Particulars: primary human endothelial cells (HUVEC); actives raise or lower the signal. A digest of the protocol: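 Chemicals are dosed onto primary human umbilical vein endothelium (3C system). After 24 h, ICAM-1 is measured by ELISA, and responses are fitted bidirectionally relative to DMSO.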

Inconclusive results are not listed. Calls of active or inactive are those of the source. The calls were made as follows, unless noted: active = hit-call score of the fitted dose curve at least 0.9, where 1 is the maximum; inactive = score below 0.9.

Sequence of Nuclear receptor subfamily 1 group I member 2 (Homo sapiens) (O75469 whole entry, looked up, the tested form may be a part): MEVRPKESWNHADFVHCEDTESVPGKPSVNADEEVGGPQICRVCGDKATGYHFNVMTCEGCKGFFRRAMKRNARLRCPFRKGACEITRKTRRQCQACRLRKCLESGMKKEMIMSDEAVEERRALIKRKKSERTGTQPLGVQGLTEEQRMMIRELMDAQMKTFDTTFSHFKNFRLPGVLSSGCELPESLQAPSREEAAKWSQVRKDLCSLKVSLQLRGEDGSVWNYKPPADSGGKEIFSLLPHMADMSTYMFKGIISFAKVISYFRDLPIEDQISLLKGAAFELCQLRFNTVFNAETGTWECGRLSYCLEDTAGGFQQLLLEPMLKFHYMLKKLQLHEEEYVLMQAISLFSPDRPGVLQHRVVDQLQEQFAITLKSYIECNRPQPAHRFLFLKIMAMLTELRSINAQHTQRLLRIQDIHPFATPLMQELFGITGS
Sequence of human Retinoic Acid Receptor beta (RARb), RARB (gene 5915) (P10826 whole entry, looked up, the tested form may be a part): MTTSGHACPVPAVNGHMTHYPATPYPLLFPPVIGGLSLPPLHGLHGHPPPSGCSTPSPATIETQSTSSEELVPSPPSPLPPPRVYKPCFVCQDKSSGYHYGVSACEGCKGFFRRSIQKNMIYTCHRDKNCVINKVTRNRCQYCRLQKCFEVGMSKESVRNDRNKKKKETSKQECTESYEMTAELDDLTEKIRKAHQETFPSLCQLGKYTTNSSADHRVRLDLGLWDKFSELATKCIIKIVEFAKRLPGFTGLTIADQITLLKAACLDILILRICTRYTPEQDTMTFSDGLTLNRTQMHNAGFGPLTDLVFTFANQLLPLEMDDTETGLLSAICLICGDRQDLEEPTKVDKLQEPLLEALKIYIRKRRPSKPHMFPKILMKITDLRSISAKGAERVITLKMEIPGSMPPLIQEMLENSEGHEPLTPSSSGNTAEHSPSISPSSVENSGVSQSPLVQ
Sequence of human Retinoic Acid Receptor gamma (RARg), RARG (gene 5916) (P13631 whole entry, looked up, the tested form may be a part): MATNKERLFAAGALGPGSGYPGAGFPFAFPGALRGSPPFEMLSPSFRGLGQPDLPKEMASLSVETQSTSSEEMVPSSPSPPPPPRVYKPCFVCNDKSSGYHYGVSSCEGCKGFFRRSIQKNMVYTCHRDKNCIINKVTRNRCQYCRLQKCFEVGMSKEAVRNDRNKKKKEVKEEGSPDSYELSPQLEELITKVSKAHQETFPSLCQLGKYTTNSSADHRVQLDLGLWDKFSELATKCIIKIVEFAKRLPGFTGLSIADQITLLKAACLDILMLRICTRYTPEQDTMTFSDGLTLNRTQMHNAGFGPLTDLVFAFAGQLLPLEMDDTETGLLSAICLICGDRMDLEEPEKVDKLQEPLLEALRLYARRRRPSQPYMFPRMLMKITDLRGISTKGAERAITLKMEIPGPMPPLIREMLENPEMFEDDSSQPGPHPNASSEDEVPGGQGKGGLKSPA
Sequence of Retinoic acid receptor alpha (Homo sapiens) (P10276 whole entry, looked up, the tested form may be a part): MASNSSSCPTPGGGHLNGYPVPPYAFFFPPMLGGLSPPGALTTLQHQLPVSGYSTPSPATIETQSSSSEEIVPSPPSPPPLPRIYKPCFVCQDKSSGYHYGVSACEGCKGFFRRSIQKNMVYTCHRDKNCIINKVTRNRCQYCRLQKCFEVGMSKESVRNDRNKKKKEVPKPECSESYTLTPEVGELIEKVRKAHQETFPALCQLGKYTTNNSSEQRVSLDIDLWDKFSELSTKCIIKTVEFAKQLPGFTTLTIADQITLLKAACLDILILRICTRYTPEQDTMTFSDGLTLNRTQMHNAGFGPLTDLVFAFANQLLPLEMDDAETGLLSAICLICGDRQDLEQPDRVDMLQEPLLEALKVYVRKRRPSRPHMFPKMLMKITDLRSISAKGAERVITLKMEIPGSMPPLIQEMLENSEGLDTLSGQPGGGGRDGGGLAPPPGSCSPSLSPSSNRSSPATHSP
Sequence of Myc proto-oncogene protein (Homo sapiens) (P01106 whole entry, looked up, the tested form may be a part): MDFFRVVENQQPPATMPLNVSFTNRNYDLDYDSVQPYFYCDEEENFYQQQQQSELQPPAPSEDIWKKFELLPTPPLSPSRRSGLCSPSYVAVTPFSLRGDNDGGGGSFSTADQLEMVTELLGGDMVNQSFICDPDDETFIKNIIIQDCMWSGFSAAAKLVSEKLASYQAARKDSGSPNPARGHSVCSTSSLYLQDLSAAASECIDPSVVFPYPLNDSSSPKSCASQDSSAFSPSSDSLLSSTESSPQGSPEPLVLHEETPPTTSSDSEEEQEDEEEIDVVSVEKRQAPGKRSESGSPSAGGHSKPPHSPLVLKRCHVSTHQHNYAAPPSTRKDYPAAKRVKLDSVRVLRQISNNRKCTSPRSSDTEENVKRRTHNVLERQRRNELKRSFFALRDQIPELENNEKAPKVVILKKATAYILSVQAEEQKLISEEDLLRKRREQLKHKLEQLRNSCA
Sequence of human Peroxisome Proliferator-activated Receptor delta (PPARd), PPARD (gene 5467) (Q03181 whole entry, looked up, the tested form may be a part): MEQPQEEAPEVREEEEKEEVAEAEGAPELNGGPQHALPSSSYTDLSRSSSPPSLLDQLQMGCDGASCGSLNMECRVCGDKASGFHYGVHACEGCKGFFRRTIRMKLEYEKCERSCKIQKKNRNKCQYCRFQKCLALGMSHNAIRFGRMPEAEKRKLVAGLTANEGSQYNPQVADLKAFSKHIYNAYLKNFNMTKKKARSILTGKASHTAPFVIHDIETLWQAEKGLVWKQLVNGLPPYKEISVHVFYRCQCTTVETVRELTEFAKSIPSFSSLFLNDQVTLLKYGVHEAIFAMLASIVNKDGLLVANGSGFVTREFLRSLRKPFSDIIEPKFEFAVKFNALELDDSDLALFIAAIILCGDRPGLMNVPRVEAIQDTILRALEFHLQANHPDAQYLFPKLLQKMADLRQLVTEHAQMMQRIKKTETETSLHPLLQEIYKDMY
Sequence of Cellular tumor antigen p53 (Homo sapiens) (P04637 whole entry, looked up): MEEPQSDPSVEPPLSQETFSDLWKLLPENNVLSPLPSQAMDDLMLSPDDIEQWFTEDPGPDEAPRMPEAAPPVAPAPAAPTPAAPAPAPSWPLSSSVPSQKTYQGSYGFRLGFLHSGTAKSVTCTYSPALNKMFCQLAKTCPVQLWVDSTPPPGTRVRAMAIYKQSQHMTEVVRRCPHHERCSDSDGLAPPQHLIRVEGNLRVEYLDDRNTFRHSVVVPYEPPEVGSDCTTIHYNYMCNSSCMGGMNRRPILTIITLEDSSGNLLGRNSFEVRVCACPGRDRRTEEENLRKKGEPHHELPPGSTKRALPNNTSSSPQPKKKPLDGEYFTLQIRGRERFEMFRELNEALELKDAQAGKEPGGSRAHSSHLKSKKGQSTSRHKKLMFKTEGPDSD
Sequence of human RAR-related Orphan Receptor gamma (RORg), RORC (gene 6097) (P51449 whole entry, looked up, the tested form may be a part): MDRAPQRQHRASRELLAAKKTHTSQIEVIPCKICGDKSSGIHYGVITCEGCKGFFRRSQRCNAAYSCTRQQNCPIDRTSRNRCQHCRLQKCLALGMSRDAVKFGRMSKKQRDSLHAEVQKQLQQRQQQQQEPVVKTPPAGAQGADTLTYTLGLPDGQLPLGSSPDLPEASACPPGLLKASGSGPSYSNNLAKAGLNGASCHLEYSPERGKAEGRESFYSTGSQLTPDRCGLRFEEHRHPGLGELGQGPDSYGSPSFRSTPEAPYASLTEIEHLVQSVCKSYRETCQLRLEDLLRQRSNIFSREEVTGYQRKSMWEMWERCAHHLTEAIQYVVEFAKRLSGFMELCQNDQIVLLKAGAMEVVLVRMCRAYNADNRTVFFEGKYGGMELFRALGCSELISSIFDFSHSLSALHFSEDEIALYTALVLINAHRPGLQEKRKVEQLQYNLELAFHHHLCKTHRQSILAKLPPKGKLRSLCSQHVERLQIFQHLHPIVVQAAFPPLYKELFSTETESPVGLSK
Sequence of Peroxisome proliferator-activated receptor gamma (Homo sapiens) (P37231 whole entry, looked up, the tested form may be a part): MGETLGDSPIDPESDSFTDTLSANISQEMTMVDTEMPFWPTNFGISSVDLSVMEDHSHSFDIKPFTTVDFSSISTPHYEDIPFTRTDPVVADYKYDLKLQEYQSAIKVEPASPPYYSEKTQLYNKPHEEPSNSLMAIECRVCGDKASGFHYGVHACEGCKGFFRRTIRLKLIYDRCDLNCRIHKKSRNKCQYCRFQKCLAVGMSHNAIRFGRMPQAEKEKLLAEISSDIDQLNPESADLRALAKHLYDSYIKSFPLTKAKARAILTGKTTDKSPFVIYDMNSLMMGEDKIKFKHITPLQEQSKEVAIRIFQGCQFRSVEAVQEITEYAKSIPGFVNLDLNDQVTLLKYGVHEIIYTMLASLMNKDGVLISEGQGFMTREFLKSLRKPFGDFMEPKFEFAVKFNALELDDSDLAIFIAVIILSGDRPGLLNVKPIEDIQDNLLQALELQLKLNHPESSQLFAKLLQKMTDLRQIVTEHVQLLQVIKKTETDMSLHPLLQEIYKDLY
Sequence of human RAR-related Orphan Receptor beta (RORb), RORB (gene 6096) (Q92753 whole entry, looked up, the tested form may be a part): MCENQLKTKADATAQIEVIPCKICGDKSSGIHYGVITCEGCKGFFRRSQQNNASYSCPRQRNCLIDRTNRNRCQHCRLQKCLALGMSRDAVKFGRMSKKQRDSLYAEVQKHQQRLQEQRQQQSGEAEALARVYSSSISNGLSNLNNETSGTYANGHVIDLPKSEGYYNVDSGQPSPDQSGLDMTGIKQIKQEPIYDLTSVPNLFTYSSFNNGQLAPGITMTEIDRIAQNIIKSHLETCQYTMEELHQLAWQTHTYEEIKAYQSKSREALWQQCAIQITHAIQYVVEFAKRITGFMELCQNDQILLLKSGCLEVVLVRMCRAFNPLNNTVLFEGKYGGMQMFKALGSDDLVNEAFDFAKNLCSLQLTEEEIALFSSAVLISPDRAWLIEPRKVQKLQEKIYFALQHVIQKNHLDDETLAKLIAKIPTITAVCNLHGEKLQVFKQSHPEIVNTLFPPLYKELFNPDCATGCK

By AC50 is commonly meant the concentration at which the activity in the assay is half-maximal. Take `COc1ccc(/C=C/S(=O)(=O)NC(=O)c2ccc(C)cc2Cl)cc1`: the compound was classed as inactive in assay [1], in [2], in [3], in assay [4], in [5] and in assay [6]. The outcome in assay [7], in [8], in assay [9], in assay [12], in assay [13] and in assay [14] was inactive. The concentration at half-maximal activity (AC50) in assay [10] was 7.08 µM (active); in assay [11], 23.7 µM (active).

As to `NC(=O)NO`, the call in assay [1], in [2], in assay [3], in assay [4], in assay [5] and in assay [6] was inactive. The result in [7], in assay [15], in assay [9], in assay [16], in assay [10] and in assay [12] was inactive. Besides, the compound was called inactive in assay [13] and in assay [14].

For `CC[C@H](C)C(=O)O[C@H]1C[C@@H](C)C=C2C=C[C@H](C)[C@H](CC[C@@H]3C[C@@H](O)CC(=O)O3)[C@H]21`, the compound was classed as inactive in assay [1], in assay [2], in [5] and in [11]. Further, the AC50 is 33.4 µM (active) in [3]; 6.78 µM (active) in assay [4]; 31 µM (active) in assay [6]; 18.3 µM (active) in assay [7]; 33.7 µM (active) in assay [15]; 13.6 µM (active) in assay [10]. Besides, in [12], the AC50 is 2.51 µM (active).

Turning to `Fc1ccccc1[C@@H](F)COC1CCC(Nc2ncnc3[nH]ncc23)CC1` (some centres undefined), the half-maximal activity concentration (AC50) was 25.4 µM (active) in assay [1]; 6.77 µM (active) in [3]; 35.2 µM (active) in assay [6]; 15.2 µM (active) in [7]; 23.6 µM (active) in assay [8]; 29.3 µM (active) in assay [10]. Also, the compound was called inactive in assay [2], in assay [4], in assay [5], in [9], in [11] and in assay [12].

With `CC(C)CCCCCCCOC(=O)CCCCC(=O)OCCCCCCCC(C)C`, the result in assay [1], in [2], in [3], in [4], in assay [5] and in assay [6] was inactive. The result in assay [7], in assay [15], in assay [17], in assay [10], in [18] and in [14] was inactive. Moreover, the concentration at half-maximal activity (AC50) in assay [16] is 28.8 µM (active).

For the compound `CCn1nc(Cc2ccccc2)cc1C1CCN(C[C@H]2C[C@H](N(C)[C@@H](C(=O)O)C(C)C)C[C@@H]2c2cccc(F)c2)CC1`, the call in [1], in [4], in assay [6], in assay [7], in assay [9] and in [19] was inactive. The outcome in [10] and in assay [12] was inactive. Further, the half-maximal activity concentration (AC50) was 38.2 µM (active) in assay [2], 51.5 µM (active) in assay [3] and 100 µM (active) in assay [5].

With `O=C1CCC(N2C(=O)c3ccccc3C2=O)C(=O)N1` (centres undefined), the compound was called inactive in assay [1], in assay [2], in [3], in assay [4], in assay [5] and in assay [6]. Further, the outcome in [7], in [9], in [19] and in assay [10] was inactive.

In the case of `COC(=O)c1ccccc1O`, the compound was called inactive in [1], in assay [2], in [3], in assay [5], in assay [6] and in assay [7]. Besides, the result in assay [8], in assay [9], in assay [19], in assay [17], in [16] and in assay [10] was inactive. Also, in assay [18], the call was inactive. Moreover, the half-maximal activity concentration (AC50) in assay [4] is 59.6 µM (active); in assay [12], 24.9 µM (active).

`CN(C)c1ccc(Cc2ccc(N(C)C)cc2)cc1`: the compound was classed as inactive in assay [1], in assay [5], in [6], in assay [7], in [8] and in assay [19]. Moreover, the call in [17], in assay [12] and in assay [18] was inactive. Also, the half-maximal activity concentration (AC50) in [2] is 37.9 µM (active); in assay [3], 78.2 µM (active); in [4], 56.7 µM (active); in assay [9], 58.5 µM (active); in assay [10], 13.4 µM (active).
